Molecules are shown by their SMILES. Out of some 410,000 compounds screened, about 18,000 (4.4%) were called active. Another 7% or so got no clear call; they are omitted. Rule as the data show it: active = activity change below about -60%; inconclusive = no clear call, values can overlap the other calls; inactive = above about -39%. This excerpt belongs to a sample that is enriched for actives.
% is scaled to controls: 0 for no effect and ±100 for the full control effect.

The assay in a line: qHTS Assay for inhibitors of the human cytomegalovirus (HCMV). The note with it: HFF cells, HCMV-luciferase reporter, 72 h; at 57.5 µM; active compounds read low. The method, boiled down:
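Luciferase read-out from HCMV-luciferase-infected HFFs (MOI 1 PFU/cell) 72 h post infection at 37C; compounds added after 16 h cell attachment; activity normalized between buffer-only basal and Salinomycin (10uM) inhibitor controls.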
Take `O=S(=O)(NCCS(=O)(=O)N1CCN(c2ccccc2)CC1)c1ccc(Cl)cc1`: the activity change, negative = inhibition is -35.4% (inactive). Regarding `COC(=O)/C=C\C(=O)Nc1cccc([N+](=O)[O-])c1`, the activity change, negative = inhibition was -87.4% (active). The figure for `COc1ccc(C(=O)Nc2cc(S(=O)(=O)N3CCCC3)ccc2Cl)cc1` is -31.9% (inactive); for `O=C1[C@@H]2C(Cc3ccc(O)cc3)NC3(C(=O)Nc4ccc(F)cc43)[C@@H]2C(=O)N1c1ccc(F)cc1` (stereo partly drawn) it is 5.54% (inactive); for `O=C(NN=Cc1ccco1)C(=O)Nc1ccc(Cl)c([N+](=O)[O-])c1` it is 63.3% (inactive).

With `CC(C)(C)c1ccc(C(=O)N2CCC(c3nc(-c4ccc(S(=O)(=O)N5CCCC5)cc4)no3)CC2)cc1`, the activity change, negative = inhibition is -35.7% (inactive). On to `CN(C(=O)CN1CCN(c2cc(-c3ccc(OCc4ccccc4)cc3)ncn2)CC1)c1ccccc1`, for which the activity change, negative = inhibition was -71.2% (active). Under `COc1ccc(Cc2nc3ccc(C(=O)NCc4ccccc4Cl)cc3o2)cc1` stands -18% (inactive).

On to `CN(C)Cc1c(C(=O)N/N=C/c2ccccc2OCc2ccc(F)cc2)nnn1-c1nonc1N`, for which the activity change, negative = inhibition is -6.09% (inactive). The figure for `CCc1ccc(N2C(=O)CN(S(=O)(=O)CC)CC2(C)C(=O)NC2CCCCC2)cc1` (stereo not drawn) is 0% (inactive); for `C=CCNC(=S)/N=c1/ccccn1Cc1ccccc1` it is -98.8% (active); for `Cc1cc(C)c2oc(C(=O)Nc3ccc(S(=O)(=O)N4CCCCCC4)cc3)cc(=O)c2c1` it is -9.78% (inactive). Regarding `Cc1ccc(-c2onc(C)c2C)cc1S(=O)(=O)Nc1ccccn1`, the activity change, negative = inhibition is 52.8% (inactive). With `Cc1nn(-c2ccccc2)c(Cl)c1/C=N/NC(=O)c1nn(C)cc1[N+](=O)[O-]`, the activity change, negative = inhibition was -99% (active). Under `CCc1nnc(NC(=O)C2CCN(C(=O)c3ccccc3C)CC2)s1` stands 17.6% (inactive); under `O=C(CNC(=O)COc1ccccc1)NCCc1ccccn1`, 31.2% (inactive); under `COC(=O)c1ccccc1NC(=O)Cn1c(=O)cc(C)c2c(C)nn(-c3cccc(Cl)c3C)c21`, -6.78% (inactive). For `CCOc1ccc(CNC(=O)c2ccc3nc(CC)c(CC)nc3c2)cc1OC`, the activity change, negative = inhibition is -2.8% (inactive). Under `c1ccc2cc3c(NCCN4CCOCC4)ccnc3cc2c1` stands -98.8% (active); under `CCOC(=O)c1c(NC(=O)CSc2nnc(CNc3ccc(C)cc3C)o2)sc(C)c1C`, 3.08% (inactive); under `CN1CCN(S(=O)(=O)c2cccc(C(=O)Nc3cccc(S(N)(=O)=O)c3)c2)CC1`, -17.3% (inactive). For the compound `Cc1cccc(C)c1NC(=O)C1CCCN1C(=O)OC(C)(C)C` (stereo not drawn), the activity change, negative = inhibition is -2.93% (inactive). Turning to `COc1cc(OC)c(OC)cc1/C=C/c1nc2cc3ccccc3cc2c(=O)n1-c1ccc(F)c(Cl)c1`, the activity change, negative = inhibition was 11% (inactive).

For the origin of these results see PubChem BioAssay AID1259415 (National Center for Advancing Translational Sciences (NCATS), 2018).
